Shown are actives, neighbours in structure and some others; about 1.3% of the full set was active somewhere.
Akt phos inh: HTS Assay for Inhibitors of Akt Phophorylation: Primary Screen; Neuro2A IGF-stimulated pAkt S473 HTRF, 20 min; active compounds read low; activity change, % for hits at 50 µM; hit rate 0.32% among 360,000; AID 651550, 2012; in the data active means activity change below about -80%; inconclusive means mostly about -51% to -80%; further: on the % scale 0 is the no-effect control and ±100 the full control effect
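Neuro2A cells (4,500/well, DMEM with 0.5% FBS) were treated with compound at a single 50 µM final concentration, stimulated with 6 nM IGF for 20 min at 37 °C, and lysed. Phospho-Akt Ser473 was read by HTRF as 665/615 ratio ×10^4.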
RXFP1 agonist: qHTS Assay for Agonists of the Relaxin Receptor RXFP1 | Relaxin receptor 1 (Homo sapiens), Q9HBX9 | HEK293T-RXFP1 cAMP TR-FRET, 30 min; response scale: percent of porcine relaxin response, buffer zero | Potency, µM (titrated, usually from 57.5 µM), for inactives: at the top dose activation, usual class: activators | hit rate 0.3% among 370,000 | AID 2676, 2010; active means well fitted activation curve with a large enough effect; inconclusive means small, poorly fitted or top-dose-only effect; further: potency means the concentration at half of the fitted maximal effect; on the % scale 0 is the no-effect control and ±100 the full control effect; nearly all actives have a fitted effect of over 60% in size
Target sequence (Q9HBX9 whole entry, looked up): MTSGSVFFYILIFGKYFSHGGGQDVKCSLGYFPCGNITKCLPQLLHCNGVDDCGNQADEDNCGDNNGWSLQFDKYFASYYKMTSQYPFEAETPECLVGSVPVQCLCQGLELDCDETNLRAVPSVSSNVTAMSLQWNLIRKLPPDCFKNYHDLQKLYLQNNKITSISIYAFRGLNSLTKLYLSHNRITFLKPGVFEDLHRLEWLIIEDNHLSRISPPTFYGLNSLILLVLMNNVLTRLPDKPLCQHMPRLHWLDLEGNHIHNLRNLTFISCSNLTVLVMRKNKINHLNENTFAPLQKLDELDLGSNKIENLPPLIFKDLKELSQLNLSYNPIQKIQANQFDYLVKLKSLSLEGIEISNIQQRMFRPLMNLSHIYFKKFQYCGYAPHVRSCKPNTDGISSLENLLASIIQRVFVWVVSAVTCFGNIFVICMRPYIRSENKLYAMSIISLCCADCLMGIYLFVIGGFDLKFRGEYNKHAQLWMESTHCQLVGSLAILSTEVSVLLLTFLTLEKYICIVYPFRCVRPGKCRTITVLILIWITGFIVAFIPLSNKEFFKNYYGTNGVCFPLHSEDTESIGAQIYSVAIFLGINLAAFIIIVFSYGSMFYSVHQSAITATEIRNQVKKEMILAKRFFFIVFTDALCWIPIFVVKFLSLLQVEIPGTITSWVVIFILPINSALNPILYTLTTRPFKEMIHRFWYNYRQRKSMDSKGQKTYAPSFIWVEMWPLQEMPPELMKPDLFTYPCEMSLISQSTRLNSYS
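HEK293T cells stably expressing RXFP1 were pretreated with the PDE4 inhibitor Ro 20174, exposed to compounds for 30 min at 37C, lysed, and cAMP was read by TR-FRET. Data normalized to buffer (basal) and 29 nM porcine relaxin (100%).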
gsp ag: qHTS for Agonist of gsp, the Etiologic Mutation Responsible for Fibrous Dysplasia/McCune-Albright Syndrome: qHTS. gsp mutant cells, cAMP HTRF, 30 min. Potency, µM (doses to about 76.9 µM), for the others: at the highest dose activation (cAMP increase), most hits filed as activators. hit rate 0.13% among 340,000; active means well fitted activation curve with a large enough effect; inconclusive means small, poorly fitted or top-dose-only effect, or another doubt; inactive means no such curve, though single readings can be large or run the other way; cell line not stated here;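 further: phosphodiesterase inhibitor Ro 20-1724 added with compounds to block cAMP breakdown; potency means the concentration at half of the fitted maximal effect; nearly all actives have a fitted effect of over 60% in size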
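Cells stably selected in G418 were plated at 2000/well, grown 16-24 hr, then given compounds in DMSO with the PDE inhibitor […] (300 uM solution added) for 30 min at 37C; cAMP was read by HTRF.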
RXFP1 antag: qHTS Assay for Antagonists of the Relaxin Receptor RXFP1 | Relaxin receptor 1 (Homo sapiens), Q9HBX9 | HEK293-RXFP1, relaxin-stimulated cAMP HTRF, 30 min; active compounds read low | activity change, negative = inhibition, % at 57.5 µM | hit rate 0.59% among 350,000 | AID 1259400, 2018;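 active means activity change of -60% or lower, but not beyond a set lower limit; inconclusive means change between -60% and -40%, or beyond the set limit; inactive means change above -40%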; further: on the % scale 0 is the no-effect control and ±100 the full control effect
gsp antagonist: qHTS for Antagonists of gsp, the Etiologic Mutation Responsible for Fibrous Dysplasia/McCune-Albright Syndrome: qHTS; gsp-mutant cells, cAMP HTRF, 30 min; Potency, µM (doses to about 76.9 µM), for the others: at the top dose activity change, negative = inhibition, hits mostly inhibitors; hit rate 0.4% among 340,000; AID 624288, 2012; calls by dose curve; cell line not stated here;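 further: intracellular cAMP measured with PDE inhibitor Ro 20-1724 present during compound exposure; potency means the concentration at half of the fitted maximal effect; on the % scale 0 is the no-effect control and ±100 the full control effect; nearly all actives have a fitted effect of over 65% in size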
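Measurement of cellular cAMP by homogeneous time-resolved fluorescence following a 30 min compound exposure at 37C. The PDE inhibitor […] was present throughout; the assay buffer was DPBS with 0.05% BSA and 0.005% Tween 20.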
An asterisk follows results filed as active; i = inactive; u = inconclusive; x = no result given; [ ] = another dose, or the depositor's remark.

SMILES	Akt phos inh	RXFP1 agonist	gsp ag	RXFP1 antag	gsp antagonist
COc1ccc(-c2nc3sc(CCNC(=O)C(=O)Nc4ccc(C)c(F)c4)c(C)n3n2)cc1	x	5%	x	3	x
Cc1ccc2c(C)c(C(=O)N(Cc3ccc(N(C)C)cc3)Cc3ccco3)oc2c1C	x	0%	x	-3	x
COCCNC(=O)c1cc2nc3c(c(C(F)(F)F)n2n1)CCc1ccccc1-3	i	-3%	4%[15.4 µM]	10	4%
C=CCn1c(SCc2ccc(C(=O)O)cc2)nc2sc(C)c(C)c2c1=O	i	14%	22%	-9	-12%
COc1ccc(-c2onc(C)c2C)cc1S(=O)(=O)N1CCN(c2ccc(Cl)cc2)CC1	x	0%	x	1	x
CCOC(=O)CC(=O)c1cc(OC)c(OC)c(OC)c1	-106%*	0%	-29%	-7	16%
O=C1C=C(N2CCCCCC2)C2(CCCCC2)O1	i	-1%	8%	-61*	-4%
O=C1Nc2ccccc2/C1=C/C(=O)c1cccs1	i	-2%	-15%	u	24%
COc1cc(OC)cc(-n2nnnc2SCC(=O)NC2CCCC2)c1	-115%*	3%	-5%	2	3%
COCCCNC(=O)C1CCN(c2nc3ccc(Cl)cc3[nH]2)CC1	x	1%	x	-18	x
COc1ccc(Cn2c(-c3ccc(C)cc3)nc3c(c(=O)c4ccccc4n3C)c2=O)cc1	i	4%	-7%	2	25µM*
COc1ccc(CNC(=O)CCCc2cn(C)c3ccccc23)c(OC)c1	x	3%	x	0	x
Cc1ccc2c(c1)N(C(=O)CCC(=O)NCc1cccc(F)c1)CC(C)O2 (stereo not given)	x	-3%	x	-15	x
N#C[C@H]1C[C@H]2C[C@@H]2N1C(=O)[C@@H](N)C12CC3CC(CC(O)(C3)C1)C2	x	x	x	10	x
Clc1ccc(CSc2nnc([C@@H]3CCCN3)o2)cc1Cl	-106%*	0%	9%	-4	3%
Cc1ccc(OCC(=O)N(Cc2ccco2)Cc2ccco2)cc1	x	3%	x	-22	x
Cc1nc2ncnn2c(C)c1CCC(=O)NCc1ccccc1Cl	x	5%	x	x	x
CCCSc1ncc(Cl)c(C(=O)Nc2sc3c(c2C(=O)NCC)CCCC3)n1	x	-1%	x	1	x
Fc1ccc(C(c2ccc(F)cc2)N2CCN(C/C=C/c3ccccc3)CC2)cc1	i	3%	x	-64*	-15%
CCCCCCC(=O)Nc1nnc(CC)s1	-123%*	1%	-20%	-14	-3%
Cc1cc(C(=O)COC(=O)c2ccc(O)cc2O)c(C)n1-c1ccccc1	i	-3%	-47%	-87*	u
Cc1ccccc1C(=O)Nc1ccc(C(=O)N2CCCC(N(C)C)c3ccccc32)cc1 (stereo not given)	x	x	x	1	x
Cc1c(C(=O)N2CCCC2)sc(NC(=O)c2ccccc2)c1C#N	i	2%	-6%	-4	u
CC[n+]1c(/C=C/c2ccc(OC)c(OC)c2)ccc2ccccc21	i	-1%	-32%	-1	-5%
CC(=O)c1c(C)[nH]c(C(=O)OCc2csc(CC(=O)Nc3ccccc3C)n2)c1C	i	x	u	-10	25µM*
O=S(=O)(c1cccc(-c2cn3cccnc3n2)c1)N1CCOCC1	i	u	18µM*	-11	37%
S=c1nc2c(n[nH]1)c1ccccc1n2CCc1ccccc1	i	3%	-40%	-115*	1%
CCOc1ccccc1CN1C(=O)c2ccccc2C1C(=O)NC1CCCCCC1 (stereo not given)	x	-1%	x	2	x
O=C(Nc1ccc(C(=O)Oc2ccccc2)c(O)c1)c1ccco1	i	0%	8%	-2	35µM*
CCOCC(=O)Nc1nc2ccc(OCC)cc2s1	i	0%	3%	-4	-9%

Compound activity: PubChem, National Center for Advancing Translational Sciences (NCATS)
